Screening results as filed in PubChem.
HIF activator: HIF pathway transcriptional activation; U2OS HRE-luciferase reporter, luminescence; normalized: DMSO 0%, desferrioxamine 100%; activation, % at 7.5 µM (by protocol); 300,000 compounds, 0.32% hits;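 active = mean activation of at least 10% of the iron chelator positive control signal, with at least half of replicates also reaching 10%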
ALR H2O2 inh: blocks human ALR sulfhydryl oxidase activity; P55789; purified ALR, DTT oxidation, H2O2 HRP-luminol luminescence; inhibition, % (no concentration beside the values); 290,000 compounds, 3.8% hits; AID 485317;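 active = mean replicate inhibition above about 79%, with every replicate also reaching it, limit read from the data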
Target sequence (P55789 whole entry, looked up): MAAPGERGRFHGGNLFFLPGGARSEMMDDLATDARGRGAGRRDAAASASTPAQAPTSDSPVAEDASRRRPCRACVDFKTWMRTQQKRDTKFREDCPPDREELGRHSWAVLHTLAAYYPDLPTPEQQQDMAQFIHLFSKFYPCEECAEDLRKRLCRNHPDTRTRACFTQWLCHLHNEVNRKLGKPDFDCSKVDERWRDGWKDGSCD
SUMO Mot1 rescue: SUMOylation pathway inhibition by Mot1-301 growth rescue. S. cerevisiae Mot1-301 growth rescue, ATP luminescence, 38.5C; percent above DMSO median, 100 means doubled. 320,000 compounds, 1% hits. growth rescue, % at 18.8 µM;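 active = every valid replicate shows activation above 250% relative to neutral control wells; inactive = the rest, any valid replicate at or below 250%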;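 also: OY570 slx delta 5 strain wells were the positive control but not used for scaling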
M18AAP inhibitor: PfM18AAP enzyme inhibition | inhibition, % at 7.35 µM | 290,000 compounds, 1.2% hits | AID 1822 | recombinant PfM18AAP, H-Glu-NHMec fluorogenic cleavage;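 active = inhibition above the campaign mean inhibition over all tested compounds plus 3 SD, cut at about 28% in these data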;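 also: 0% = plate median of test compound wells and 100% = 2 mM ZnCl2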
Starred values were filed as active, the others as inactive; ? = inconclusive; · = not tested or not shown. Compounds with a hit are over-represented: about 5.3% of the library has one in this group of screens.

SMILES	HIF activator	ALR H2O2 inh	SUMO Mot1 rescue	M18AAP inhibitor
COc1ccc(NCCC(O)c2ccc(Cl)cc2)cc1 (centres undefined)	-1	99*	33	-4
Cn1cc(SCC(=O)Nc2nc3ccccc3s2)c2ccccc21	0	98*	37	-8
CC12CC(NC(=O)N1c1cccc(C(=O)N3CCCCC3)c1)c1ccccc1O2 (centres undefined)	-1	1	16	0
CSCc1ccc(C(=O)NCc2ccc(C)cc2)cc1	1	8	-4	-9
Nn1cc(-c2ccccc2)nc1SCC(=O)Nc1cccc(S(N)(=O)=O)c1	0	99*	7	6
O=C(Nc1ccccc1)C(c1ccccc1)c1ccccc1	-36	-14	169	2
Nc1nc2ccc(C(=O)Nc3ccccc3)cc2s1	3	98*	282*	1
COc1ccc(S(=O)(=O)NCC(c2ccc(C)cc2)N2CCN(C)CC2)cc1 (centres undefined)	-1	·	-1	·
Oc1ccc(/C=N/NC(=S)Nc2cccnc2)cc1	1	99*	-13	31*
C[C@H](N)c1nnc(SCc2ccc(Cl)cc2Cl)o1	-1	99*	-3	-4
COc1cc(CNn2cn[nH]c2=S)cc(Cl)c1OCc1ccc(F)cc1	0	97*	31	9
O=[N+]([O-])c1cc(/C=N/O)ccc1N1CCCC1	0	92*	1	-8
CCOc1ccc(CCNC(=O)c2ccc(CS(=O)Cc3ccc(Cl)cc3)o2)cc1 (centres undefined)	0	0	-1	-4
Cc1cc(C)c(-c2c(O)c3cnn(-c4ccccc4)c3[nH]c2=O)c(C)c1	1	0	-5	3
O=c1oc2ccc(NS(=O)(=O)c3cccc4cccnc34)cc2s1	0	·	8	31*
Cc1ccc(CNC(=O)COC(=O)CCOc2ccc(C)cc2)cc1	0	4	15	·
O=c1c(Cl)c(N2CCN(c3ccccc3)CC2)cnn1C12CC3CC(CC(C3)C1)C2	0	86*	215	-7
CCc1ccc(NC(=O)c2ccc3ncsc3c2)cc1	·	·	·	5
CCn1c(-c2cc(OC)c(OC)c(OC)c2)n[nH]c1=S	1	97*	-6	10
COc1ccc(S(=O)(=O)N(CC(=O)NCc2ccco2)c2ccccc2OC)cc1	0	-12	87	7
O=C(NCc1cccnc1)C(=O)NCC(c1ccco1)N1CCN(c2ccccc2)CC1 (centres undefined)	0	98*	6	-1
COc1ccccc1N1CCN(/N=C/c2cc(OC)c(OC(C)=O)c(OC)c2)CC1	0	1	5	7
CCn1cc(SCC(=O)NCC2CCCO2)c2ccccc21 (centres undefined)	1	98*	305	·
COc1ccccc1NS(=O)(=O)c1cccc(NS(=O)(=O)c2cc(C(=O)O)ccc2OC)c1	·	·	-17	·
CN(C)c1ccc(/C=C2/NC(=O)NC2=O)cc1	0	99*	14	4
SMILES	HIF activator	ALR H2O2 inh	SUMO Mot1 rescue	M18AAP inhibitor
O=C(O)C1SCCN1S(=O)(=O)c1ccc(N=NN2CCOCC2)cc1 (centres undefined)	0	-9	0	5
CC(=O)CNc1ccc(S(=O)(=O)N/N=C/c2ccccc2)cc1	0	·	0	4
CN(CC(=O)Nc1ccc(F)cc1)C(=O)Cn1nnc(-c2ccccc2)n1	0	-4	11	2
COc1ccccc1NC(=O)CCCCCN1C(=O)c2cccc([N+](=O)[O-])c2C1=O	-1	-1	-19	0
CCN1CCN(C(=O)CS(=O)(=O)Cc2nc(-c3cccc(OC)c3)oc2C)CC1	0	99*	-6	5
CCOC(=O)CSc1n[nH]c(NC(=O)CC)n1	0	·	-2	-3
CCOc1ccc(NC(=O)c2c(NC(=O)CNCCN3CCOCC3)sc3c2CCC3)cc1	-1	-6	-3	21
Cc1noc(C)c1C(=O)Nc1ccc(N(C)C)cc1	0	99*	1	1
O=[N+]([O-])c1ccc(N2CCOCC2)cc1SCc1ccco1	0	-5	27	31*
O=C(c1ccc(Cl)cc1Cl)N1CCN(c2ccc(N3CCOCC3)nn2)CC1	?	4	-2	·
O=C(NCC(c1ccco1)N1CCc2ccccc21)C(=O)Nc1ccc(F)cc1F (centres undefined)	2	17	-1	·
COc1cc(N/N=C(\C)c2ccc(N)cc2)nc(-c2ccccc2)n1	0	98*	-14	6
COc1ccc(-c2cc(=O)[nH][nH]2)cc1	0	56	-3	6
Cc1c(NC(=O)/C(C#N)=C/c2ccc(-c3ccccc3Cl)o2)c(=O)n(-c2ccccc2)n1C	0	88*	-12	-4
CCOc1ccccc1CN1CCCC(CNS(=O)(=O)c2ccc(OC)cc2)C1 (centres undefined)	0	-1	-6	2
Cc1c(NC(=O)OCCNC(=O)COc2ccc(Cl)cc2Cl)sc(=S)n1C	0	97*	-2	-4
CO/N=C/c1ccc(N2CCCC2)c([N+](=O)[O-])c1	1	·	15	-1
CCn1c(-c2ccco2)n[nH]c1=S	-1	73	6	-2
O=C(NCCCN1CCOCC1)c1ccc2c(c1)N(Cc1ccccc1)CCS2	-2	99*	-11	-5
CCN(CC)c1nc(C)nc2c1cnn2CCc1ccccc1	2	·	-6	-8
COc1ccc(/C=C(\C#N)C(=O)N2CCOCC2)cc1Br	0	·	·	-4
C=CCN(c1ccccc1)S(=O)(=O)c1ccc2c(c1)N(C(C)=O)CCO2	0	0	3	1
CCOC(=O)C1CCN(C(=O)c2ccc3c(Cl)c4c(nc3c2)CCCC4)CC1	1	95*	19	4
CCc1ccc(C(=O)NNc2ccc(F)cc2F)cc1	1	1	339*	14
O=c1c(/C=N/OCc2ccc(Cl)cc2Cl)c[nH]n1-c1cccc(Cl)n1	0	98*	72	3
SMILES	HIF activator	ALR H2O2 inh	SUMO Mot1 rescue	M18AAP inhibitor
CCN(CC(=O)Nc1ccc(NC(C)=O)cc1)C(=O)c1ccc2c(c1)S(=O)(=O)N=C1CCCCCN12	0	-9	3	·
CCCn1c(=S)[nH]c2cc(C(=O)N(CCO)Cc3ccccc3)ccc2c1=O	0	2	259	-4
CCC(C)N(C(=O)COC(=O)CSc1ccc(C)c(C)c1)C1CCS(=O)(=O)C1 (centres undefined)	·	-12	0	·
CCCCNC(=O)CS(=O)Cc1nc(-c2ccc(C)cc2)oc1C (centres undefined)	0	99*	-1	4
Cc1ccccc1NCC(=O)N/N=C\c1ccc2c(c1)OCO2	0	94*	-2	2
COc1ccccc1C#Cc1ccc2c(=O)c3ccccc3n(C)c2c1	1	-26	-1	30*
O=C1N/C(=C/c2cccs2)C(=O)N1Cc1ccc(Br)cc1	328*	0	9	-9
CSc1ccc(CNc2ncc(-c3cccc([N+](=O)[O-])c3)n2C)cc1	0	98*	65	6
